# Yeast superoxide = yeast age-related superoxide inhibition as caloric restriction mimetic; S. cerevisiae aged cells, superoxide DHE fluorescence; hits give low values; superoxide response (% of plate mean), % at 10 µM; 330,000 compounds, 0.18% hits; AID 2690;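 active means superoxide response under a set limit, about three screen SD below normal, cut at about 65% in these data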;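 further: yeast aged for seven days with compound at 30 °C before DHE staining; 100% = average MFI of all compound-treated wells on the plate with controls excluded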
# PfM18AAP inh = PfM18AAP enzyme inhibition | recombinant PfM18AAP, H-Glu-NHMec fluorogenic cleavage | inhibition, % at 7.35 µM | 290,000 compounds, 1.2% hits | AID 1822;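 active means inhibition above the campaign mean inhibition over all tested compounds plus 3 SD, cut at about 28% in these data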;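 further: 0% = plate median of test compound wells and 100% = 2 mM ZnCl2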
# NRP1-CendR mod = NRP-1/CendR interaction modulation; O14786; FAM-RPARPAR peptide binding to NRP-1, fluorescence polarization; inhibition, % at 25 µM; 360,000 compounds, 0.85% hits;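 active means inhibition or corrected inhibition above about 18%, plus a signal ratio from 0.5 to 1.5, limit read from the data, passing the limit was not always enough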
# Target sequence (O14786 whole entry, looked up): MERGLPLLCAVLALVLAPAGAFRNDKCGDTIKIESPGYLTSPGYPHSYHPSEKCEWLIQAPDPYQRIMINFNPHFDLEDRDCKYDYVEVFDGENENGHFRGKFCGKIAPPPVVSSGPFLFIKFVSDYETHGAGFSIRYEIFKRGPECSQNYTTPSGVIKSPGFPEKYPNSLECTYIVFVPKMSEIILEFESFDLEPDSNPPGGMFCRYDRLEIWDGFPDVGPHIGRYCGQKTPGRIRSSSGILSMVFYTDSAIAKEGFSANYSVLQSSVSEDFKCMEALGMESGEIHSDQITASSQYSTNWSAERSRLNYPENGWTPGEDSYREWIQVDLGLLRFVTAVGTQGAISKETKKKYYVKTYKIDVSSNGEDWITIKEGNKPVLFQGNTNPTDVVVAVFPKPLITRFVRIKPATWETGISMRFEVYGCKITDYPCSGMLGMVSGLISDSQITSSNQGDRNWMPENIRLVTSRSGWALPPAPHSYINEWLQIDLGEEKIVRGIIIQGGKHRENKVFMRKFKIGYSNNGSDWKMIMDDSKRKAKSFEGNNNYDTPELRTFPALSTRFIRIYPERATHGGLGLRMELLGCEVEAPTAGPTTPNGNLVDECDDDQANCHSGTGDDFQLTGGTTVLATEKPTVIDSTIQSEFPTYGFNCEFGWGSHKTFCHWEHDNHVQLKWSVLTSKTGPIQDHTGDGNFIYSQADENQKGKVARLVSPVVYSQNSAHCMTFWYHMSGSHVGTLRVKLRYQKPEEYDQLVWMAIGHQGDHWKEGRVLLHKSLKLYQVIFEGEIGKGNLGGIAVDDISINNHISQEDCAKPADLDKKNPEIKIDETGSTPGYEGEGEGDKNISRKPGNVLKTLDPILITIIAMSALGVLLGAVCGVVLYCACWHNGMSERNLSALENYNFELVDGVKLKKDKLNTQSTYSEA
# ALR inh = human ALR oxidase inhibition via reduced H2O2; 290,000 compounds, 3.8% hits; AID 485317; purified ALR, DTT oxidation, H2O2 HRP-luminol luminescence; inhibition, % (test concentration not listed); P55789;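 active means mean replicate inhibition above about 79%, with every replicate also reaching it, limit read from the data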
# A3G deaminase = inhibitors of human APOBEC3G DNA deaminase; 330,000 compounds, 0.28% hits; Q9HC16; recombinant A3G, ssDNA deamination FAM/TAMRA fluorescence; inhibition, % at 20 µM;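 active means inhibition of at least 40% at 20 µM, with no more than 30% in the related APOBEC3A deaminase screen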;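 further: plate controls were DMSO wells with A3G for no effect and wells lacking A3G enzyme for full effect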
# A3A deaminase = inhibitors of human APOBEC3A DNA deaminase. inhibition, % at 20 µM. recombinant A3A, FAM/TAMRA ssDNA deamination fluorescence. P31941. AID 493011. 330,000 compounds, 0.41% hits;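 active means at least 40% inhibition at 20 µM here, with at most 30% in a related deaminase screen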;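 further: plate controls were A3A with DMSO for no effect and wells lacking A3A enzyme for full effect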
# Starred values were filed as active, the others as inactive; . = not tested or not shown. Rows were chosen to be rich in hits. Some 5.2% of all compounds tested hit in one or more screens of this group.
SMILES,Yeast superoxide,PfM18AAP inh,NRP1-CendR mod,ALR inh,A3G deaminase,A3A deaminase
COc1cc(/C=N/NC(=O)c2cnccn2)ccc1O,119,10,-7,-16,0,1
CCCCc1nnc(NC(=O)CSc2nc(=O)cc(N)n2-c2cccc(C)c2)s1,107,3,-5,98*,-4,-1
O=C(CN1CCCc2ccccc21)NCCc1ccc(F)cc1,106,5,-37,108*,-8,-2
C(=N\n1cnnc1)/c1cccc(Oc2ccccc2)c1,101,8,2,-32,-6,-2
Cc1ccc(C(=O)NC(=S)NNC(=O)c2ccc([N+](=O)[O-])cc2)cc1,130,-1,0,99*,-5,-9
CCCCOCC(O)CCc1n[nH]c(=S)n1-c1ccccc1 (stereo not drawn),107,19,-5,.,6,-6
Cn1c(=O)c2c(-c3ccccc3)n(-c3ccc(N)cc3)cc2n(C)c1=O,.,.,37*,.,.,.
O=C(NNS(=O)(=O)c1ccc2ccccc2c1)c1cc(-c2ccccn2)nc2ccccc12,92,-6,-13,96*,-4,-1
CN(C)C(CNC(=O)CSc1nc2sc3c(c2c(=O)n1C)CCC3)c1ccccc1 (stereo not drawn),72,.,0,.,1,4
COC(=O)c1ccc(NC(=O)CSC2=Nc3ccccc3C3CC=NN23)cc1 (stereo not drawn),92,-1,-11,97*,-3,-3
COC(=O)c1ccc(-c2ccco2)n1Cc1nc(-c2ccc(OC)c(OC)c2)oc1C,112,-12,-34,-17,-1,0
COc1ccc(CCNC(=O)CN2CCCc3ccccc32)cc1OC,111,2,-31,54,-6,2
CO/N=C/NC(=O)c1ccc([N+](=O)[O-])c(CS(=O)(=O)c2ccc(Cl)cc2)c1,87,3,-8,100*,0,1
Cn1ccc2c(N3CCCCCC3)cc3c(c21)C1CCC3C1 (stereo not drawn),.,.,16,.,.,.
CCOc1ccc(CCNC(=O)c2ccc(F)c(S(=O)(=O)N3CCOCC3)c2)cc1OCC,85,-12,23*,1,-4,9
O=C(O)CCC(=O)Nc1ccc(C(=O)OCC(=O)c2ccc(Cl)cc2)cc1,92,-15,-4,-4,-2,0
O=C(CCCO)NNc1c2ccccc2nc2ccccc12,97,-3,-3,99*,-9,-4
O=C(NCc1ccc(Cl)c(Cl)c1)c1cc(C2CCCCN2C(=O)c2cccs2)on1 (stereo not drawn),.,.,-4,.,.,.
Cc1n[nH]c(=O)nc1Nc1ccc(O)cc1,99,5,6,89*,3,7
COc1cc2ccnc(Cc3cccc(OC)c3OC)c2cc1OC,100,-4,-6,-24,-11,-2
Cc1ccc(S(=O)(=O)/N=C2/C=C(Sc3ncn[nH]3)C(=O)c3ccccc32)cc1,171,51*,13,-28,.,.
CCC1(CC)C(=O)C2=C3C1[C@H](C(=O)OC)CC(C(=O)OC)C[C@H]3[C@H]1C(=O)N(c3ccccc3)C(=O)[C@H]1[C@H]2C (stereo partly drawn),102,.,-2,-15,-14,-4
COc1ccc(/C=C2/SC(=S)N(Cc3ccccc3)C2=O)cc1O,94,23,-16,4,-9,-4
Cc1c(NC(=O)OCCNC(=O)COc2ccc(Cl)cc2Cl)sc(=S)n1C,91,-4,8,97*,-4,-1
CCOc1cc2c(cc1OCC)C(c1ccc(C(=O)O)cc1)NCC2 (stereo not drawn),94,-4,15,-1,-11,-4
SMILES,Yeast superoxide,PfM18AAP inh,NRP1-CendR mod,ALR inh,A3G deaminase,A3A deaminase
O=[N+]([O-])c1ccccc1S(=O)(=O)NC1CCCCCCC1,96,0,1,-8,-4,-4
O=C(NCCN1CCOCC1)C(=O)NCC1CCCO1 (stereo not drawn),97,-7,38*,-8,-2,0
Nc1ccc(C(=O)Nc2cccc(N)c2)cc1,95,1,8,99*,.,.
COc1ccc(S(=O)(=O)N2CCCN(CC(=O)Nc3ccc(NC(C)=O)cc3)CC2)cc1,97,4,39*,.,-5,-1
O=C(NCc1ccco1)c1cc2sccc2n1Cc1ccccc1,118,12,-12,93*,-6,-8
O=C(CCN1C(=O)c2ccccc2C1=O)NCc1ccccc1,118,-3,0,-3,-5,-6
CCOC(=O)c1c(NC(=O)CSc2nnc(-c3cccnc3)o2)sc(C)c1C,99,-6,9,.,-8,0
COc1ccc(S(=O)(=O)N2CCCC(C(=O)N3CCOCC3)C2)cc1C (stereo not drawn),84,-2,34*,-4,2,0
O=Nc1ccc(NOC(=O)c2ccccc2Br)cc1,85,9,5,60,-2,1
CCc1ccc(N=C2NC(=O)/C(=C/c3ccc(OCC(=O)O)cc3)S2)cc1,103,-3,-54,98*,-2,-5
CC(C)COP(=O)(c1ccc(N(C)C)cc1)C(O)c1ccccc1 (stereo not drawn),90,0,4,11,-2,-4
O=C(Nc1ccc(F)cc1F)N1CCN(C(=O)c2ccco2)CC1,106,4,7,-3,0,1
Cc1cccc(C(O)c2ncc(-c3ccccc3F)[nH]2)c1C (stereo not drawn),.,.,30*,.,.,.
CCCC(=O)C1=C(N(C)c2ccccc2)CC(C)(C)CC1=O,99,2,3,-1,-9,-6
Cc1ccc(NC(=O)CSc2nnc(CN3CCOCC3)n2C)cc1C,103,-2,5,.,-3,0
CC(C)c1ccc(NC2CCCN(C(=O)CCc3cn[nH]c3)C2)cc1 (stereo not drawn),101,6,15,98*,-7,-1
O=C(Nc1cc([N+](=O)[O-])ccc1O)c1ccc2c(c1)C(=O)N(Cc1ccco1)C2=O,114,-2,-36,98*,3,5
COc1ccc(CCNC(=O)CSCC(=O)Nc2ccccc2)cc1OC,102,-6,-2,-17,-2,-3
CN(C)C(CNS(=O)(=O)c1ccc(Cl)cc1F)c1ccco1 (stereo not drawn),99,.,16,-8,2,3
O=C(O)CCn1cc(/C=C2/NC(=S)N(c3ccccc3)C2=O)c(-c2ccccc2)n1,115,6,2,97*,-4,-2
CC1CC(C)CN(CCCNC(=O)C2CCN(c3ncnc4c3sc3cccc(F)c34)CC2)C1 (stereo not drawn),106,-2,.,-6,-4,4
CC1CC/C(=N/Nc2ccccc2)C(=O)N1 (stereo not drawn),107,0,9,99*,-6,3
C=CCn1c(N)c(-c2nc3ccccc3n2C)sc1=S,99,-11,-13,90*,-3,-2
Cc1ccc(C=Nc2ccccc2C(N)=O)o1,104,9,-4,-8,-2,1

# Screens: PubChem BioAssay, several laboratories
